# Only some compounds are listed: those with a hit (about 19% of all), similar ones and a draw of the others.
# HT1080NT lethal: kills 2HG-producing HT-1080-NT fibrosarcoma cells. HT-1080-NT fibrosarcoma viability, CellTiter-Glo ATP luminescence, 48 h. Potency, µM (series often up to 46.1 µM), inactives show at the top dose activity, negative = less viability, hits mostly cytotoxic. hit rate 1.6% among 360,000;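 also: NT is the 2HG producing partner of a matched IDH1 knockdown line; potency is read from the fitted curve at half-maximal effect; 0% = DMSO-treated cells and -100% = media-only wells without cells; nearly all actives have a fitted effect of over 55% in size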
#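 HT-1080-NT fibrosarcoma cells (2HG-overproducing), 750 cells/well in RPMI with 5% FBS, dosed after 2 h and incubated 48 h at 37C. CellTiter-Glo luminescence normalized to DMSO and no-cell wells; concentration-response curves fitted and classed.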
# HT1080 IDH1KD tx: toxicity to HT-1080 IDH1 knockdown cells (counter line); hit rate 2% among 360,000; Potency, µM (series often up to 46.1 µM), without a hit: at the highest dose activity, negative = toxicity, usual class: cytotoxic; HT-1080 IDH1 knockdown viability, ATP luminescence, 48 h;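 also: potency is read from the fitted curve at half-maximal effect; 0% = DMSO wells and -100% = cell-free medium wells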
#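 Viability of IDH1-knockdown HT-1080 fibrosarcoma cells was assessed by CellTiter-Glo after 48 h at 37 °C with titrated compound; concentration-effect curves were classified by fit quality and response size.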
# DT40 TDP1 CPT: DT40-hTDP1 cell growth loss with CPT. Potency, µM (highest dose often 46.2 µM), for inactives: at the top dose activity change, negative = growth inhibition, usual class: inhibitors. hit rate 12% among 420,000. chicken DT40 Tdp1-/-;hTDP1 cells + 20 nM CPT, ATP luminescence, 48 h; also: potency is read from the fitted curve at half-maximal effect; nearly all actives have a fitted effect of over 55% in size
#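 Chicken DT40 Tdp1-/- cells stably complemented with human TDP1 were seeded at 400 cells/well in medium containing 20 nM camptothecin, exposed to pin-transferred compounds, and grown at 37 °C for at least 48 hr. Viability was read as ATP luminescence.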
# TDP1 cell noCPT: qHTS for Inhibitors of human tyrosyl-DNA phosphodiesterase 1 (TDP1): qHTS in cells in absence of CPT | hit rate 15% among 420,000 | AID 686978, 2013 | Potency, µM (top dose mostly 46.2 µM), without a hit: at the highest dose activity change, negative = growth inhibition, hits mostly inhibitors | DT40 Tdp1-/- hTDP1 cells, no CPT, ATP luminescence, 48 h; also: potency is read from the fitted curve at half-maximal effect; nearly all actives have a fitted effect of over 55% in size
#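 Stably hTDP1-transfected Tdp1-null chicken DT40 cells were treated with library compounds minus camptothecin and grown for at least 48 hr at 37 °C, after which cellular ATP was quantified by luminescence.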
# uPA generation: cell surface uPA generation inhibition; hit rate 0.31% among 330,000; cell surface uPA generation assay, qHTS; Potency, µM (top dose mostly 38.3 µM), for the others: top-dose activity change, negative = inhibition, actives largely listed as inhibitors; active = well fitted inhibition curve with a large enough effect; inconclusive = small, poorly fitted or top-dose-only effect; inactive = no such curve, though single readings can be large or run the other way; tested in mouse RAW 264.7 cells; also: potency is read from the fitted curve at half-maximal effect; nearly all actives have a fitted effect of over 55% in size
# IL-1B inflam inh: blocks inflammasome-driven IL-1 beta release. AID 743279. THP-1 LPS/ATP IL-1B secretion, AlphaLISA, 16 h; hits give low values. activity change, % at 57.5 µM. hit rate 4.7% among 360,000; in the data active = activity change below about -50%; inconclusive = mostly about -30% to -49%
#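 THP-1 cells pretreated 1 hr with compounds (up to 57.5 uM final), then stimulated with LPS (250 ng/mL final) plus ATP (1.25 mM final); secreted IL-1B measured by AlphaLISA after 16 hr, decreased signal indicating inhibition.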
# The depositor's hits bear a star; ? = inconclusive; . = no result shown; [ ] = another dose, or the depositor's remark. Unless noted, calls follow the shape of the dose curve; as a rule, active = well fitted curve in the direction sought with a large enough effect; inconclusive = small, poorly fitted or top-dose-only effect, or another doubt; inactive = no such curve, though single readings can be large; an effect the other way counts as inactive or inconclusive. Unless noted, % is scaled to controls: 0 for no effect and ±100 for the full control effect.
SMILES,HT1080NT lethal,HT1080 IDH1KD tx,DT40 TDP1 CPT,TDP1 cell noCPT,uPA generation,IL-1B inflam inh
Cc1cccc(C2NC(=O)c3c(sc(C)c3C)N2)c1O (stereo not drawn),3%,0%,-12%,-24%,5%,31
CCC(C)c1ccc(OCC(=O)Nc2cccc3ccc(C)nc23)cc1 (stereo not drawn),.,.,?,-25%,.,.
Cc1ccc(S(=O)(=O)N(CC(=O)NCC2CCCO2)C2CCCCC2)cc1 (stereo not drawn),4%,2%,-5%,?,-1%,0
CC(C)CNC(=O)c1ccccc1NC(=O)CN(c1ccc2c(c1)OCCO2)S(C)(=O)=O,10%,24%,-6%,-25%,6%,-3
Cc1ccc(C(=O)NCCOc2cccc(C)c2)cc1,1%,-1%,1%,-6%,2%,-20
CN(Cc1ccccc1)c1nc2c(c(=O)[nH]c(=O)n2C)n1CCOc1ccccc1,-20%,?,?,16µM*,-9%,-8
Cc1ccccc1Cn1c(SCc2ccc(C(=O)NCCc3ccccc3)cc2)nc2ccncc21,.,.,21µM*,21µM*,.,.
CC(C)(C)c1ccc(OCC(=O)N(Cc2cccs2)C2CCS(=O)(=O)C2)cc1 (stereo not drawn),0%,-15%,16µM*,?,9%,-26
Cc1cc(C)c(NC(=O)CN2C(=O)CCn3nc(-c4cccn4C)cc32)c(C)c1,.,.,4%,11%,.,.
Nc1nc(CSc2ccc(Cl)cc2)nc(N2CCCCC2)n1,-14%,-4%,4%,-19%,-4%,-59*
CC1(C(=O)NS(=O)(=O)c2cccc(C#N)c2)CCN1C(=O)c1ccco1 (stereo not drawn),8%,18%,17%,1%,.,13
Cc1ccc(Cn2c(=O)n(Cc3ccccc3)c(=O)c3c(C)c(C)sc32)cc1,.,.,9%,1%,.,.
CCN(CC)Cc1c(O)ccc2c([N+](=O)[O-])c(C)n(-c3ccc(OC)cc3)c12,?,?,7.3µM*,16µM*,17%,-75*
O=C(Nc1nccs1)c1ccc(COc2c(F)c(F)cc(F)c2F)cc1,3%,-24%,-20%,?,-5%,-5
CCOC(=O)c1c(S(=O)(=O)Nc2ccc(F)cc2C)c(C)n(C)c1C,5%,1%,-6%,-1%,0%,3
Cc1ccn2cc(-c3cccc(NC(=O)CCC(=O)O)c3)nc2c1,-12%,-12%,?,?,3.5µM*,26
O=[N+]([O-])c1c(C(Cl)Cl)nn(-c2ccc(Cl)cc2)c1N1CCCCC1,-9%,-7%,?,16µM*,3%,0
COc1cc2c(C(=O)NCCN(C)C)cn(CC(C)C)c(=O)c2cc1OC,7%,?,-11%,9%,-2%,32
O=C(NCc1ccccc1Cl)C(=O)NCC(c1cccs1)S(=O)(=O)c1ccccc1 (stereo not drawn),.,.,15µM*,18µM*,.,.
CCCNc1nc2nc3ccccn3c(=O)c2cc1C(=O)NCCN1CCOCC1,3%,0%,11%,-11%,-2%,-25
CC(/C=N/NC(=O)c1nnn(-c2nonc2N)c1C(C)C)=C\c1ccccc1,-27%,0%,?,?,?,-11
Brc1cccc[n+]1Cc1ccc(C[n+]2ccccc2Br)cc1,.,.,3%,-8%,.,.
CCOc1ccc(C(=O)NC2CC(=O)N(c3ccc(C)cc3)C2)cc1OCC (stereo not drawn),.,.,-5%,?,.,.
N#Cc1c(Nc2ccccc2)s[nH]c1=O,-27%,-11%,8.2µM*,8.2µM*,-8%,?
COc1ccc(NC(=O)CN2C(=O)COc3ccc(S(=O)(=O)N4CCCCCC4)cc32)cc1,7%,1%,4.6µM*,16µM*,-11%,-14
SMILES,HT1080NT lethal,HT1080 IDH1KD tx,DT40 TDP1 CPT,TDP1 cell noCPT,uPA generation,IL-1B inflam inh
COc1ccc(OCC(=O)Nc2c3c(nn2C(C)(C)C)CSC3)cc1,-1%,-2%,-27%,?,3%,9
O=C(CNC1CCCCC1)NN=C(c1ccccc1)c1ccccc1,-1%,-6%,?,?,.,-64*
O=S(=O)(O)O,.,.,1%,-4%,.,.
O=C(CCn1c2c(c3ccccc31)CCCC2)NNC(=O)c1ccccc1[N+](=O)[O-],-12%,-14%,?,7.3µM*,4%,-3
COc1ccccc1CNc1ncnc2ccc(-c3cccnc3)cc12,.,.,?,21µM*,.,.
COc1ccc(CNC(=O)c2cccc(-c3ccc(C)c4ccccc34)n2)cc1,?,?,?,18µM*,-17%,12
Cc1ccccc1C(=O)Nc1cccc(C(=O)OCc2cc(=O)n3c(C)csc3n2)c1,.,.,-109%,?,.,.
Cc1ccccc1-n1c(SCC(=O)N/N=C/c2sccc2C)nc2ccccc2c1=O,9%,11%,-2%,-4%,2%,-8
CCCCCCn1cnc2c(c1=O)c1nc3ccccc3nc1n2/N=C/c1ccco1,11%,1%,?,18µM*,7%,-28
COc1ccc(NC(=O)C2(c3cccs3)CCOCC2)cc1Cl,.,.,-29%,?,.,.
O=C(NCCC1=CCCCC1)C1CCN(S(=O)(=O)c2ccc(Br)s2)CC1,5%,4%,21µM*,21µM*,2%,11
CC(/C=C/c1ccco1)=N/NC(=O)OC(C)(C)C,-1%,-4%,?,15µM*,-17%,-1
CC1(C)CCC[C@]2(C)C3CC(=O)O[C@@]3(C)CC[C@H]12 (stereo partly drawn),.,.,0%,?,.,.
O=C(CSc1c2c(nc3ccc(Cl)cc13)CCCC2)NCc1ccccc1Cl,.,.,15µM*,23µM*,.,.
COc1ccc(NC(=O)c2cccnc2N2CCCCC2)cc1,1%,3%,-25%,?,-6%,4
CCOCc1nnc(NC(=O)c2cc(OC)c(OC)c(OC)c2)s1,-1%,0%,-5%,8%,.,-8

# Bioassay records deposited in PubChem by National Center for Advancing Translational Sciences (NCATS).
